Where “and” joins values, the source holds several entries; their conditions need not be identical. Equal entries are not always repeated. Inconclusive results are not listed. Values without a mark were called inactive. Calls come from the whole dose curve; as a rule, active = well fitted activation curve with a large enough effect in the signal ratio; inconclusive = small, poorly fitted or top-dose-only effect, or a change in a side signal; inactive = flat fitted curve, though single readings scatter; the % refers to the signal ratio.

This test can be described thus: qHTS assay for small molecule activators of the nuclear factor-kappa B (NF-kB) signaling pathway (AID 651749). Note: series mostly up to about 77 µM; % of control where 0% means no effect. To be noted: NF-kB-bla ME-180 cells, beta-lactamase FRET ratio, 16 h; stronger effect = higher value. The source says: National Center for Advancing Translational Sciences [NCATS] NIH Chemical Genomics Center [NCGC] U.S. Environmental Protection Agency [EPA] National Institutes of Environmental Health Sciences [NIEHS] National Toxicology Program [NTP] Assay Overview: Transcription factors and their stimulated target gene expression play pivotal roles across many cellular processes including responses to environmental stimuli. Proper regulation of associated pathways is critical to maintain cell health and function. Constitutive activation of transcription factor pathways has been implicated in tumors as it may block cellular functions such as apoptosis and lead to invasion and metastasis. One important transcription factor that stimulates gene expression in response to cytokines, UV radiation, and other stimuli is nuclear factor-kappa B (NF-kB). To measure activation of the NF-kB pathway, the NF-kB-bla ME-180 cell line stably expressed beta-lactamase reporter gene under the regulation of a NF-kB response element was obtained from Invitrogen. This assay allows measurement of the NF-kB pathway activity induced by compounds in a ME-180 cell line. This system quantitates NF-kB activity using a FRET-based assay system where beta-lactamase expression disrupts FRET, allowing for fluorescent measurement of activity.
Assay Protocol Summary: For toxicology screening, 2,000 cells in 5 uL/well were dispensed into black, clear-bottom 1536-well plates using a Multidrop Combi (Thermo Scientific) dispenser. Following transfer of 23 nL compound or DMSO vehicle by a pin tool, the plates were incubated 16 hr at 37C and 5% CO2.
(In general: Quantitative high-throughput screening tests each substance at several concentrations.)
Take `Cc1cc(=O)n(-c2ccccc2)n1C`: the activation was -1.22%.

On to `Oc1ccc(O)cc1`, for which the activation was -1.26%.

`O=C1OC(c2ccc(O)cc2)(c2ccc(O)cc2)c2ccccc21`: the activation is -1.2% and -2.62%.

`CN(C)C(=S)SC(=S)N(C)C`: the activation is -1.81%.

Take `CC(O)C(=O)O` (stereo unspecified): the activation was -0.579%.

As for `COc1cccc2c1C(=O)c1c(O)c3c(c(O)c1C2=O)C[C@@](O)(C(=O)CO)C[C@@H]3O[C@H]1C[C@H](N)[C@H](O)[C@H](C)O1`, the activation was -4.76%.

For `O=C(O)CCCCC(=O)O`, the activation is 1%.

As for `Nc1ccc(C(=O)O)cc1`, the activation is 0.93%.

Turning to `CC(=O)O[C@]1(C(C)=O)CC[C@H]2[C@@H]3C[C@H](C)C4=CC(=O)CC[C@]4(C)[C@H]3CC[C@@]21C`, the activation is -2.22% and -5.39%.

Turning to `COC1=CC(=O)C[C@@H](C)[C@]12Oc1c(Cl)c(OC)cc(OC)c1C2=O`, the activation was -1.44%.

Consider `O=c1ccc2ccccc2o1`, for which the activation is -0.596% and -0.85% and -2.41%.

The record behind these values is PubChem BioAssay (NCATS).
